Inconclusive results are not listed. Entries that show only a call come without a potency. Active and inactive are the calls of the source. The call rests on the fitted dose curve; in most records, active means well fitted curve in the direction sought with a large enough effect; inconclusive means small, poorly fitted or top-dose-only effect, or another doubt; inactive means no such curve, though single readings can be large; an effect the other way counts as inactive or inconclusive.
Potency means the concentration at half of the fitted maximal effect.

Furin (Homo sapiens), sequence (P09958 whole entry, looked up): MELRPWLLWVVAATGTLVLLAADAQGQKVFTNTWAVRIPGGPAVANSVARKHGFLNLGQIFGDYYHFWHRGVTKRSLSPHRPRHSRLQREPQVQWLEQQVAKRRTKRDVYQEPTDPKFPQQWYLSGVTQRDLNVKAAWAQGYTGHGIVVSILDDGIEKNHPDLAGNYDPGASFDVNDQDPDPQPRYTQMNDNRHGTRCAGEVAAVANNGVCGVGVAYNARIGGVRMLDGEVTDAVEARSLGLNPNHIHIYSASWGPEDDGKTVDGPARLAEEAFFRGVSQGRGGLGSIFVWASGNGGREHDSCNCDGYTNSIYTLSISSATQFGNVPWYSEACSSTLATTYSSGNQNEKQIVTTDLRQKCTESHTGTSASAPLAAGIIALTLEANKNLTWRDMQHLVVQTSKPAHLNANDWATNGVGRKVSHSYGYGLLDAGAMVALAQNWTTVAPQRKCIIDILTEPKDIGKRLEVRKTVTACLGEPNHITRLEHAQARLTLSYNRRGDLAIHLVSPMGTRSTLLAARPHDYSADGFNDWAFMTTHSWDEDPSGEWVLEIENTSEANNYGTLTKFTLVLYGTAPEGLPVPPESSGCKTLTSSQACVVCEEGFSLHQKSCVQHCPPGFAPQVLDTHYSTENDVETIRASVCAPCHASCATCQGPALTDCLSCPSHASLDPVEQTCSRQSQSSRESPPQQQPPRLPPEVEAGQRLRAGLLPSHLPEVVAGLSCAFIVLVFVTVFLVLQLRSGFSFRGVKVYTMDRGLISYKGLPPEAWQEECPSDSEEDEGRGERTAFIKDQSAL

One assay concerns the target Furin (Homo sapiens) (UniProt P09958). Briefly: Furin counterscreen qHTS for Zika virus inhibitors (AID 1347149). Further: nearly all actives have a fitted effect of over 70% in size. Conditions: furin enzymatic counterscreen, fluorogenic substrate; series mostly up to 57.5 µM. The method in brief:
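Counterscreen measures cleavage of 2 microM BOC-RVRR-AMC, below its ~15 microM Km, by 5 nM full-length human furin at pH 7.0 after a 15-min compound preincubation. Inhibition derives from the 15-min fluorescence increase at 37C.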
(The purpose of a counterscreen is to sort out artefacts and off-target activity.)
`Cn1c(=O)c2[nH]c(-c3ccc(S(=O)(=O)O)cc3)nc2n(C)c1=O`: the Potency was 12.1 µM (active). As for `O=c1[nH]c(=S)[nH]c(-c2ccccc2)c1Cc1c(O)ccc2ccccc12`, the Potency result is “inactive”. Still for that read-out and setting: next, `O=C1NC(=O)c2cc(Nc3ccccc3)c(Nc3ccccc3)cc21`: “inactive”.

A further assay deals with Zika virus NS2B-NS3 protease (unlinked). Briefly: Optimization of GU AMC qHTS for Zika virus inhibitors: Unlinked NS2B-NS3 protease assay (AID 1347151). Further: nearly all actives have a fitted effect of over 80% in size. Particulars: recombinant ZIKV NS2B-NS3 protease, fluorogenic AMC substrate; series mostly up to 52.5 µM. The essentials: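 Unlinked protease (25 nM final); buffer 10 mM Tris-HCl pH 8.0 + 0.01% Tween 20; AMC substrate; 15 min RT, dark; Δfluorescence normalized to no-inhibitor/no-enzyme controls; 4-parameter Hill fit.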
As for `COc1ccccc1N1CCN(CCN(C(=O)c2ccc(F)cc2)c2ccccn2)CC1`, the Potency result was “inactive”. On the same count and under the same terms, next, `CCOC(=O)C12CC1/C(=N/O)c1ccccc1O2` (configuration not stated): “inactive”; `N#C/C(=C\c1ccc(O)c(O)c1)C(=O)NCCCNC(=O)/C(C#N)=C/c1ccc(O)c(O)c1`: 0.597 µM (active); `CC[C@@H]1Cc2cc(O)ccc2C2=C1c1ccc(O)cc1C[C@H]2CC`: “inactive”.

For `O=[N+]([O-])c1cccc2c(Br)[nH]nc12`, the Potency entry is “inactive”. Same read-out and setting: next, `C[C@H](NC(=O)/C(C#N)=C/c1ccc(O)c(O)c1)c1ccccc1`: 2.38 µM (active); `CC(C)NC[C@H](O)COc1ccc(CC(N)=O)cc1`: “inactive”. For `CCN(CC)CCCCCCCCOC(=O)c1cc(OC)c(OC)c(OC)c1`, the Potency result was “inactive”.

Consider `O=C(O)C1=CC(=C(c2ccc(O)c(C(=O)O)c2)c2ccc(O)c(C(=O)O)c2)C=CC1=O`, for which the Potency is 21.2 µM (active). Same read-out and setting: next, `CC(=O)O[C@H]1CC2(C)[C@@H](C[C@@H](O)[C@H]3[C@@]4(C)CC[C@@H](O)[C@@H](C)[C@@H]4CC[C@@]32C)C1=C(CCC=C(C)C)C(=O)O` (some centres not stated): “inactive”; `N#Cc1cc([N+](=O)[O-])c2sc(C(N)=O)[n+]([O-])c2c1`: “inactive”; `N#C/C(=C\c1ccc(O)c(O)c1)C(=O)NCCc1ccccc1`: 2.38 µM (active). The same measure, in the same setting: next, `Nc1ncnc2c1c(-c1ccc(Oc3ccccc3)cc1)cn2C1CCCC1`: 23.8 µM (active); `CN1Cc2sccc2C(c2ccc(O)c(O)c2)C1` (configuration not stated): “inactive”; `O=c1[nH]c(=S)[nH]c(-c2ccccc2)c1Cc1c(O)ccc2ccccc12`: 7.52 µM (active). On the same count and under the same terms, next, `O=C(O)c1ccccc1Nc1ccccc1`: “inactive”; `NS(=O)(=O)c1cccc2c1c([N+](=O)[O-])cc1nc(O)c(O)nc12`: “inactive”. Consider `Cc1cccc(C)c1OCC(N)C(C)C` (configuration not stated), for which the Potency result was “inactive”. On the same count and under the same terms, next, `O=c1cc(-c2ccccc2)[nH]c2nc(Cl)ccc12`: 11.9 µM (active); `CCCCCCCCCC(=O)NC(CN1CCOCC1)[C@H](O)c1ccccc1` (some centres not stated): “inactive”.

As to `COC(=O)C(N)Cc1ccc(Cl)cc1` (configuration not stated), the Potency entry is “inactive”. For `CC[C@H](NC(=O)c1c(C)c(-c2ccccc2)nc2ccccc12)c1ccccc1`, the Potency result was “inactive”. On the same count and under the same terms, next, `Cc1ccc([N+](=O)[O-])cc1S(=O)(=O)N(C)C`: “inactive”.

In a further assay the test system is Zika virus NS2B-NS3 protease. Description: Primary screen GU AMC qHTS for Zika virus inhibitors (AID 1347154). Further: nearly all actives have a fitted effect of over 70% in size. Conditions: Zika NS2B-NS3 unlinked protease, AMC fluorogenic substrate; series mostly up to 54.1 µM. The method in brief: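 Unlinked Zika NS2B hydrophilic domain–NS3 protease complex at 25 nM in 10 mM Tris-HCl pH 8.0, 0.01% Tween 20, with an AMC peptide substrate. Fluorescence change (340/450 nm) over 15 min at room temperature, normalized to controls, fitted to 4-parameter Hill.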
(qHTS replaces the single test concentration by a dilution series.)
On to `O=[N+]([O-])c1cccc2c(Br)[nH]nc12`, for which the Potency entry is “inactive”. For the compound `Cn1c(=O)c2[nH]c(-c3ccc(S(=O)(=O)O)cc3)nc2n(C)c1=O`, the Potency was 5.32 µM (active).

As for `CC(C)NC[C@H](O)COc1ccc(CC(N)=O)cc1`, the Potency result is “inactive”. With `CCN(CC)CCCCCCCCOC(=O)c1cc(OC)c(OC)c(OC)c1`, the Potency result is “inactive”. The same measure, in the same setting: next, `O=[N+]([O-])c1cccc2cn[nH]c12`: “inactive”; `NC/C=C\C(=O)O`: “inactive”. On the same count and under the same terms, next, `CC(C)NC[C@H](O)COc1cccc2ccccc12`: “inactive”; `O=C(O)c1ccccc1Nc1ccccc1`: “inactive”; `NS(=O)(=O)c1cccc2c1c([N+](=O)[O-])cc1nc(O)c(O)nc12`: “inactive”. Same read-out and setting: next, `CN1CCN(c2nc3cc(C(F)(F)F)ccc3n3cccc23)CC1`: “inactive”; `CC[C@H](NC(=O)c1c(C)c(-c2ccccc2)nc2ccccc12)c1ccccc1`: “inactive”.

The values above are taken from PubChem BioAssay (NCATS).
